Results published in PubChem BioAssay (NCI).
Compounds without any hit were thinned out: in the full panel of roughly 79,000, 15% have a hit. Active and inactive are the calls of the source. Rule as the data show it: active = growth inhibition above about 70%; inactive = the rest.

Columns and labels:
[1] = NCI Yeast Anticancer Drug Screen. Data for the rad50 strain (AID 155);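 also: 0% = growth of vehicle-only cultures of the same strain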; conditions: S. cerevisiae rad50 strain growth inhibition; at 50.0 µM; hits give high values
How it was run: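 Growth of the mutant yeast was measured after compound exposure and referenced to vehicle-treated cultures.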

[2] = NCI Yeast Anticancer Drug Screen. Data for the mec2-1 strain (AID 157); conditions: S. cerevisiae mec2-1 strain, at 50.0 µM, hits give high values
How it was run: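 Vehicle-treated cultures served as reference for growth inhibition of compound-exposed mec2-1 yeast.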

[3] = NCI Yeast Anticancer Drug Screen. Data for the sgs1 mgt1 strain (AID 161);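 also: 0% = growth of cultures given vehicle only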; conditions: S. cerevisiae sgs1 mgt1 strain, at 50.0 µM, hits give high values
How it was run: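 Genetically altered yeast, compound exposure, growth inhibition relative to vehicle.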

[4] = NCI Yeast Anticancer Drug Screen. Data for the cln2 rad14 strain (AID 165);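 also: 0% = growth equal to vehicle treated cultures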; conditions: S. cerevisiae cln2 rad14 strain, at 50.0 µM, hits give high values
How it was run: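 Each compound was tested on cln2 rad14 yeast. Inhibition of growth was calculated against vehicle-exposed controls.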

[5] = NCI Yeast Anticancer Drug Screen. Data for the bub3 strain (AID 167); conditions: S. cerevisiae bub3 mutant strain, at 50.0 µM, hits give high values
How it was run: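 Whole-cell yeast assay. The mutant strain was incubated with compounds, and growth inhibition was determined by comparison with vehicle-treated cells.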

[6] = NCI Yeast Anticancer Drug Screen. Data for the mlh1 rad18 strain (AID 175); conditions: S. cerevisiae mlh1 rad18 strain growth inhibition; at 50.0 µM; hits give high values
How it was run: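 Vehicle-treated cultures served as the reference for growth inhibition in a yeast strain carrying DNA damage repair alterations exposed to each compound.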

Measured: growth inhibition

Clc1ccccc1/C=C(/c1ccccc1)c1ccccn1
inactive: [1] 37.5% | [2] 12.3% | [3] 23.3% | [4] -8.85% | [5] 29.9% | [6] 15.8%

Cc1ccc(NCCN(C)C)c2c(=O)c3cccc(O)c3sc12
active: [1] 73.5%
inactive: [2] 35.1% | [3] 18.2% | [4] 26.8% | [5] 40.4% | [6] 65%

CCCCCCCCCCCCCCCC1CCCC2CCCCC12 (stereo not drawn)
inactive: [1] -9.05% | [2] 9.25% | [3] 9.5% | [4] -5.85% | [5] 12.6% | [6] -26.4%

OC(Cc1ccccn1)c1ccccc1 (stereo not drawn)
inactive: [1] 33.4% | [2] 13.1% | [3] 21.4% | [4] 22.6% | [5] 9.35% | [6] 32.1%

OC(C1=C/C(=C\c2ccncc2)c2ccccc21)c1ccncc1 (stereo not drawn)
inactive: [4] 47.6%
active: [1] 84.7% | [2] 86.5% | [3] 96.8% | [5] 86.3% | [6] 93%

Cc1cn2cc(-c3cccs3)nc2s1
inactive: [1] 15.2% | [2] -1% | [3] 19.4% | [4] 18.6% | [5] -7.8% | [6] 15.1%

CC(=O)OC(C(=O)N(c1ccccc1)c1ccccc1)c1ccccc1 (stereo not drawn)
inactive: [1] 3.5% | [2] 27.4% | [3] 10.9% | [4] 18.2% | [5] 7.35% | [6] 16.1%

Oc1cc(CN2CCOCCOCCOCCOCC2)c(O)cc1CN1CCOCCOCCOCCOCC1
inactive: [1] 7.85% | [2] -11.8% | [3] 8.9% | [4] -49.1% | [5] -8.3% | [6] -14.1%

CC(C)SC(=O)C[Si](C)(C)C
inactive: [1] -5.8% | [2] 6.95% | [3] -2.9% | [4] -16.1% | [5] 26.7% | [6] -1.65%

c1ccc2cc(CNCCCCNCCCNCc3ccc4ccccc4c3)ccc2c1
active: [5] 85% | [6] 76.3%
inactive: [1] 63.8% | [2] 38.6% | [3] 62.3% | [4] 46.2%

Cc1cc(=O)oc2cc(OCc3ccccc3)cc(O)c12
inactive: [1] 22.8% | [2] 4.2% | [3] 21.8% | [4] -3.3% | [5] 6.45% | [6] 12.8%

O=C1OC(=C(Cl)Cl)C2C3c4ccccc4C(c4ccccc43)C12 (stereo not drawn)
inactive: [1] 21.9% | [2] 21.6% | [3] -1.5% | [4] 8.75% | [5] 2.7% | [6] 18.2%

O=C(Nc1ccc(N=C=S)cc1Cl)c1cc(Cl)cc(Cl)c1O
inactive: [2] 56.9% | [4] 67.7%
active: [1] 82.3% | [3] 78.5% | [5] 82.5% | [6] 82.5%

CSc1nn(C)c2cc(C)c3ccccc3[n+]12
inactive: [1] 20.4% | [2] -7.8% | [3] -10.2% | [4] 7.25% | [5] 4.6% | [6] -16.4%

COc1ccc(OC)c(NC(=O)OCc2ccc3c(c2)OCO3)c1
inactive: [1] 1.25% | [2] -14% | [3] 5.45% | [4] 10.2% | [5] 26.9% | [6] -4.7%

O=C(Nc1ccc(Cc2ccc(NC(=O)Nc3nc4ccccc4s3)cc2)cc1)Nc1nc2ccccc2s1
inactive: [1] -5.15% | [2] -17.4% | [3] -2.25% | [4] 19.2% | [5] 21.6% | [6] -4.5%

CCCCCCCCCCCCCCCCSc1ccncc1NN=O
inactive: [1] 36.2% | [2] -2% | [3] 17.1% | [4] -10.5% | [5] -3.8% | [6] 2.3%

NNc1nc(N2CCOCC2)c2[nH]cnc2n1
inactive: [1] -1.3% | [2] -5.45% | [3] 14.2% | [4] 4.5% | [5] -9.9% | [6] 4.75%

Cc1cc(=O)c(C#N)c(C)o1
inactive: [1] 6.65% | [2] 10.2% | [3] 19.4% | [4] -2.7% | [5] -1.95% | [6] 10%

O=C1CCC2(c3ccccc3)Nc3ncccc3N12 (stereo not drawn)
inactive: [1] 33% | [2] 2.8% | [3] 6.6% | [4] 3.85% | [5] 23% | [6] 27.8%

CCNC1=C(C(=O)OCC)C(=O)CO1
inactive: [1] 34% | [2] 15.9% | [3] 24.2% | [4] 9.95% | [5] 0.3% | [6] -0.1%

OC(C#Cc1ccccc1)(C#Cc1ccccc1)/C=C/c1ccccc1
inactive: [1] 17.1% | [2] -5% | [3] -5.85% | [4] -7.95% | [5] -9.15% | [6] 11.5%

ClC1(Cl)CC1c1ccccc1 (stereo not drawn)
inactive: [1] 0.1% | [2] 11.9% | [3] 6.8% | [4] -9.7% | [5] 1.45% | [6] 14.7%

C=C1C(=O)O[C@@H]2/C=C(/C)[C@@H](OC(C)=O)C/C=C(\C)C(O)[C@@H](OC(=O)/C(C)=C\C)C12 (stereo partly drawn)
inactive: [1] 17.4% | [2] -0.2% | [3] 22.5% | [4] 9.1% | [5] 12.6% | [6] -50.4%

CC(C)(O)C1COC2=C1C(=O)c1ccccc1C2=O (stereo not drawn)
inactive: [1] 11.8% | [2] -10.2% | [3] 24.6% | [4] 12.6% | [5] 7.2% | [6] -35.9%

CCCCC(CCCC)(C(=O)NC)c1ccccc1
inactive: [1] 3.85% | [2] 6.65% | [3] -4.5% | [4] -14.2% | [5] 17.1% | [6] -23.5%

Cc1ccc(NC(=O)Oc2ccccn2)cc1
inactive: [1] -9.7% | [2] -30.5% | [3] -8.05% | [4] -4.4% | [5] -0.35% | [6] -6.25%

COc1cc(/C=C/C(=O)OCC23CC[C@@]4(C(=O)O)CCC(C)[C@H](C)C4C2=CCC2[C@@]4(C)CC[C@H](O)C(C)(C)C4CC[C@]23C)ccc1O (stereo partly drawn)
inactive: [1] 20.2% | [2] 9.95% | [3] 26.6% | [4] 4.85% | [5] -1.6% | [6] 6.9%

CC(=O)Nc1nc(NC(C)=O)c2[nH]c(CO)nc2n1
inactive: [1] -4.2% | [2] -10.4% | [3] -11.8% | [4] -33.6% | [5] -61.3% | [6] -11.7%

Nc1cccc(C(F)(F)F)c1
inactive: [1] -20.8% | [2] 0.25% | [3] -16.3% | [4] -58.5% | [5] 18.4% | [6] -0.05%

COc1ccccc1/C=C/c1nc2ccccc2o1
inactive: [1] 47.6% | [2] 19.7% | [3] 56.1% | [4] 13.6% | [5] 59.8% | [6] 53%

COC(=O)c1ccc(C(=O)OC)c(NC(=O)CC(=O)c2ccc([N+](=O)[O-])cc2)c1
inactive: [1] 46.2% | [2] 18.9% | [3] 51.4% | [4] 9.55% | [5] -0.5% | [6] 34.8%

CCCCOc1ccc2c(c1)CC[C@@H]1[C@@H]2CC[C@]2(C)C(=O)N(CCCC)C(=O)C[C@@H]12
inactive: [1] 5% | [2] -3.25% | [3] 16.4% | [4] -17.1% | [5] 16.5% | [6] 4.2%

COc1cc(C(=O)N(C)N(C)C)cc(OC)c1OC
inactive: [1] 6.6% | [2] -9.6% | [3] 13.4% | [4] 10.9% | [5] -2.85% | [6] -5.6%

COC(=O)C1C2C=CC(C2)N1[C@@H](C)c1ccccc1 (stereo partly drawn)
inactive: [1] 8.55% | [2] -28.3% | [3] -40.1% | [4] -5.6% | [5] -28% | [6] -21.4%

CCc1nnc(-c2nsc3ccccc23)s1
inactive: [1] 38.5% | [2] -22.9% | [3] 6.4% | [4] -12.8% | [5] 15.8% | [6] 23.3%

Cc1c(Br)cc(C(=O)O)c(O)c1Br
inactive: [1] -4.95% | [2] 2.05% | [3] 19.6% | [4] -29.2% | [5] -26.6% | [6] 3.05%

O=C1C[C@H]2CCCC[C@@H]2O1
inactive: [1] 2% | [2] 3.55% | [3] 26.5% | [4] 39.1% | [5] -13.5% | [6] -6%
